Only a selection was taken, and hits are over-represented in it overall.
LmPK inh – LmPK (Leishmania mexicana) enzyme inhibition; Q27686; purified LmPK, Kinase-Glo ATP luminescence, 1 h; Potency, µM (doses to about 57.5 µM), for inactives: at the highest dose activity change, negative = inhibition, most hits filed as inhibitors; 290,000 compounds, 0.37% hits; note: potency is the fitted concentration of half-maximal effect; % is set by controls: 0 for no effect and ±100 for the full control effect
Target sequence (Q27686 whole entry, looked up): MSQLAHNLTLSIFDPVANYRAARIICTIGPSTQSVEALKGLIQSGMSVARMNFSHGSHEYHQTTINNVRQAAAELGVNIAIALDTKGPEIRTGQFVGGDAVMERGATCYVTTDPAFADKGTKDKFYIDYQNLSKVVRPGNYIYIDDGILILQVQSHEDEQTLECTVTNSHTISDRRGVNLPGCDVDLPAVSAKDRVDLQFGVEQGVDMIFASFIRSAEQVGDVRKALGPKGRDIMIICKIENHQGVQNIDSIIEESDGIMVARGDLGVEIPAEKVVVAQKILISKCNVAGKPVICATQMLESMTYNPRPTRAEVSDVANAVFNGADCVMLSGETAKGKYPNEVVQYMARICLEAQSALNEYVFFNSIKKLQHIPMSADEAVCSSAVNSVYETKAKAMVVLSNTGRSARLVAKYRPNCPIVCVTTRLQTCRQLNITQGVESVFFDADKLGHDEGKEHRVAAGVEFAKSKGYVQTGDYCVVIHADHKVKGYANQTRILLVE
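Purified LmPK (0.1 nM) with 0.5 mM PEP and 0.1 mM ADP in imidazole buffer pH 7.2 with MgCl2/KCl, 1 h at room temperature. ATP formed was read by luciferase luminescence and normalized to no-enzyme and uninhibited controls.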
Giardia FBPA inh – Giardia lamblia aldolase inhibition. A8B2U2. purified Giardia FBPA. Potency, µM (top dose mostly 59.6 µM), for the others: at the highest dose activity, negative = inhibition, usual class: inhibitors. 290,000 compounds, 0.71% hits. AID 2451; note: potency is the fitted concentration of half-maximal effect; % is set by controls: 0 for no effect and ±100 for the full control effect; nearly all actives have a fitted effect of over 55% in size
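Giardia FBPA (40 nM reagent) was preincubated 10 min at RT with compound (up to 57.5 uM final), then substrate plus GAPDH/TPI/NAD/arsenate coupling system with diaphorase/resazurin was added; resorufin fluorescence (525/598 nm) was read after 20 min.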
Shiga toxin inh – inhibitors of Shiga toxin in Vero cells. Vero cells, Shiga toxin protein synthesis inhibition reporter. inhibition, % at 38.7 µM. 290,000 compounds, 9.2% hits; in the data active = inhibition mostly above about 28%, no sharp cut-off; inactive = mostly below about 43%; note: 0% is about no effect
TbPYK inhibitor – blocks Trypanosoma brucei pyruvate kinase; AID 624173; Potency, µM (series often up to 76.8 µM), for the others: at the highest dose activity, negative = inhibition, hits mostly inhibitors; TbPYK enzyme, Kinase-Glo Plus ATP luminescence, 45 min; 410,000 compounds, 0.12% hits; note: potency is the fitted concentration of half-maximal effect; % is set by controls: 0 for no effect and ±100 for the full control effect; nearly all actives have a fitted effect of over 50% in size
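Enzyme and substrate buffer are dispensed first and compound is pin-transferred. ADP at 130 uM final then starts the reaction, which runs 45 min at room temperature. Detection reagent is added for 10 min before luminescence is imaged.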
Sm TGR block – S. mansoni TGR enzyme inhibition | AID 485364 | 360,000 compounds, 3% hits | Q962Y6 | purified TGR, DTNB reduction, TNB absorbance 405 nm | Potency, µM (series often up to 114 µM), for inactives: at the highest dose activity change, negative = inhibition, hits mostly inhibitors; note: potency is the fitted concentration of half-maximal effect; % is set by controls: 0 for no effect and ±100 for the full control effect; nearly all actives have a fitted effect of over 60% in size
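First, TGR (20 nM dispensed) and NADPH were mixed with compound. Second, a 15 min room-temperature incubation followed. Third, further NADPH and then DTNB were added to start the reaction. Finally, TNB absorbance was monitored kinetically.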
Cycloheximide cs – counter-screen hit for Shiga toxin inhibitors, cycloheximide | cell reporter, cycloheximide protein synthesis inhibition counterscreen | max response, % | 300,000 compounds, 12% hits; in the data active = max response mostly above about 13%, no sharp cut-off; inactive = mostly below about 14%; note: read at 38.3 µM for the half of the compounds with a filed dose; 0% is about no effect
An asterisk follows results filed as active; ? = inconclusive; · = not tested or not shown; + = active, no number; [ ] = another dose, or the depositor's remark. Unless noted, calls come from the whole dose curve; as a rule, active = well fitted curve in the direction sought with a large enough effect; inconclusive = small, poorly fitted or top-dose-only effect, or another doubt; inactive = no such curve, though single readings can be large; an effect the other way counts as inactive or inconclusive.

SMILES	LmPK inh	Giardia FBPA inh	Shiga toxin inh	TbPYK inhibitor	Sm TGR block	Cycloheximide cs
O=C(N/N=C/c1ccc(Sc2ccccn2)o1)c1cccc([N+](=O)[O-])c1	1%	-22%	8	-5%	-6%	-1
COc1cc(C(=O)Nc2nc3ccccc3[nH]2)ccc1OC(F)F	-8%	?	62*	-3%	7%	39*
CCNC(=O)C1(C)CCCN(C(=O)c2ccnc(Cl)c2)C1 (stereo unspecified)	·	·	·	3%	·	·
O=C1CCCC/C1=C/Nc1ccc(S(=O)(=O)Nc2ncccn2)cc1	13%	?	59	-9%	?	6
Nc1cnc(CNc2ccccc2Cl)cn1	-6%	0%	32*	-1%	-3%	14
COc1cc(C2c3c(oc4cc(C)c(C)cc4c3=O)C(=O)N2CCCN2CCOCC2)ccc1O (stereo unspecified)	·	·	·	-15%	35µM*	·
Cc1cc(C(=O)Nc2cccc([N+](=O)[O-])c2C)cs1	0%	-3%	23	1%	18%	26*
O=C(CCN1C(=O)/C(=C/c2ccco2)SC1=S)Nc1ccc(O)cc1C(=O)O	9%	-6%	-3	-5%	?	2
Cc1cc(C)c(NC(=O)CNC(=O)c2ccc3ncsc3c2)c(C)c1	·	·	·	-20%	·	·
Cc1ccc(-n2c(-c3ccncc3)n[nH]c2=S)cc1C	-2%	-27%	-7	?	-4%	-5
CC(=O)Nc1ccc(C(=O)Nc2ccc3c(c2)OCCO3)cc1	-1%	1%	42*	3%	-1%	27*
Cc1c(C(=O)Nc2cccc(C(F)(F)F)c2)sc2nc3n(c(=O)c12)CCCC3	·	·	·	-3%	-36%	·
Cc1ccc(N=C2CCCN2Cc2ccccc2)c(C#N)c1	0%	-6%	+	-3%	-1%	18*
Cc1ccc(N=c2sc(C)c(C)n2C)cc1	-7%	-11%	80*	6%	-21%	70*
Cc1cc(C)nc(SCc2csc(-c3ccccc3)n2)n1	-5%	-1%	85*	-7%	11%	61*
COc1ccc(-c2c(C)c3ccc(O)cc3oc2=O)cc1	-9%	4%	50*	-4%	-1%	53*
COc1ccc(-c2cc(-c3ccccc3)c(C#N)c(=S)[nH]2)cc1	1%	5%	-11	-3%	·	-4
CCOC(=O)/C=C/C(=O)Nc1ccc(S(=O)(=O)Nc2nccs2)cc1	-3%	-10%	-2	-6%	45µM*	0
O=C(Nc1nncs1)c1ccc2c(c1)OCO2	1%	-2%	55*	-3%	18%	22*
CCC(C)c1ccc(NC(=O)Nc2cnccn2)cc1 (stereo unspecified)	-3%	-17%	87*	-2%	9%	74*
Cc1cc(C)c(C#N)c(SCC(=O)N(CCC#N)c2ccc3c(c2)OCCO3)n1	·	·	·	-7%	1%	·
Oc1ccc2ccccc2c1-c1sc(Nc2ccccc2)n[n+]1-c1ccc(F)cc1	-1%	1%	-4	-9%	0%	1
C/C(=N\Nc1ccccn1)c1cccs1	-2%	-25%	93*	1%	4%	46*
Cc1oc(-c2cccs2)nc1CNC[C@H]1O[C@@H](n2cnc(C(N)=O)n2)[C@H](O)[C@@H]1O	·	·	·	0%	·	·
Cc1c(CC(=O)O)c(=O)oc2cc3c(cc12)CCC(C)(C)O3	1%	0%	-5	0%	-7%	-2
SMILES	LmPK inh	Giardia FBPA inh	Shiga toxin inh	TbPYK inhibitor	Sm TGR block	Cycloheximide cs
COc1ccc(CCNC(=O)CSc2ccc(-c3ccco3)nn2)cc1OC	-3%	-11%	-2	-1%	18µM*	-2
COc1ccc(C2=Nn3c(nnc3-c3ccc(OC)c(OC)c3)SC2)c(OC)c1	·	0%	22	·	·	-2
CCOC(=O)CNC(=O)CSc1nnc(NC(=O)c2ccc(C)cc2)s1	2%[11.5 µM]	-5%	-13	14%	14%	-5
O=C(Cc1ccccc1)Nc1nccs1	-2%	4%	5	-10%	2%	-1
COc1cc(Oc2ccccc2)nc(N)n1	·	·	·	4%	·	·
Cc1ccc(N/C=C/C(=O)c2ccco2)c(O)c1	-12%	-12%	70*	-3%	-14%	60*
COc1cc(SC)ccc1C(=O)NCCCOC(C)C	-5%	3%	14	0%	0%	13*
COc1ccc(C(=O)/C=C/c2ccc(OC(=O)c3cc(OC)c(OC)c(OC)c3)cc2)cc1	-4%	4%	-5	-3%	9%	1
CCCc1nc2c(=O)n(C)c(=O)nc-2n(C)n1	-1%	5µM*	-12	-20%	?	-14
CCCCC(CC)CNC(=O)CCCn1c(=O)[nH]c2ccsc2c1=O (stereo unspecified)	·	·	·	0%	-5%	·
Cc1cccc(N2C(=O)CCSC23C(=O)N(Cc2ccc(F)cc2)c2ccccc23)c1 (stereo unspecified)	·	·	·	-10%[15.4 µM]	0%	·
O=C(CNC(=O)Cc1ccccc1)NCC(=O)N1CCN(C(c2ccccc2)c2ccccc2)CC1	1%	20%	-1	3%	0%	-1
O=C(NC(=S)Nc1cccc2ncccc12)c1ccco1	3%	?	-3	-2%	14µM*	-7
COc1cc(CNCc2ccccn2)ccc1OCc1ccccc1Cl	0%	22%	33	-8%	-17%	13*
CCOc1cc(N2CCOCC2)c(OCC)cc1NC(=O)CN1CCC(Cc2ccccc2)CC1	4%	-3%	-13	-7%	-2%	-1
CCN(CC)c1cc(C)c2cc(NC(=O)/C=C/c3ccccc3Cl)ccc2n1	·	·	·	-5%	11%	·
COc1cc(SC)ccc1C(=O)Nc1cccc(C2OCCCO2)c1	-2%	-7%	71*	-3%	-1%	32*
COc1ccccc1CN1CC2(CCN(C(=O)c3cnccn3)CC2)C1	·	7%	·	-10%	·	·
CCCCCCC(=O)N1CCCC(c2nc(-c3cccc(OC)c3)no2)C1 (stereo unspecified)	5%	6%	14	0%	1%	-2
Cc1ccc(OCCC(=O)OCC(=O)Nc2ccc(F)cc2)cc1	·	·	·	5%	1%	·
CNc1ccccc(-c2ccc3cc4c(cc3n2)OCO4)c1=O	-24%	?	59*	0%	-16%	66*
COc1ccc(C(=O)Nc2cccc([N+](=O)[O-])c2)cc1Br	·	·	·	-9%	·	·
Cc1nc(N2CCCCC2)c2c(C)c(C(=O)Nc3ccc4c(c3)OCCO4)sc2n1	9%	-5%	24	2%	-1%	17*
COc1ccc(C(=O)N(C)Cc2ccc(C)o2)cc1OC1CCN(C(C)C)CC1	0%	·	-3	-2%	?	4
CCOC(=O)C1=C(C2=CCCCC2)c2ccc(OC)cc2N(S(=O)(=O)C(F)(F)F)C1C(=O)OCC (stereo unspecified)	·	·	·	0%	·	·
COC(=O)c1ccn(Cc2ccccc2Cl)n1	7%	5%	63*	2%	6%	44*

Source: PubChem BioAssay (National Center for Advancing Translational Sciences (NCATS))
